About 380 (29%) of roughly 1,300 compounds were called active. Inconclusive results (about 37%) are left out. Calls follow the shape of the dose curve; as a rule, active = well fitted inhibition curve with a large enough effect; inconclusive = small, poorly fitted or top-dose-only effect; inactive = flat fitted curve, though single readings scatter. The list shows a part of the results. Where a call stands in place of a potency, no number is given.
biological target: Thyrotropin receptor (Homo sapiens) (UniProt P16473); assay: qHTS for antagonists of the Thyroid Stimulation Hormone Receptor: Hit Validation in Primary Screen; details: TSHR-expressing cells, cAMP antagonist mode; series mostly up to 58 µM; also: nearly all actives have a fitted effect of over 80% in size
Method in brief: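 TSHR-expressing cells were pretreated with compound, then stimulated with TSH at EC80 (4nM final) for 2 hours at 37 deg C. Cellular cAMP measured by competitive HTRF (anti-cAMP cryptate, cAMP-d2) after 30 min at room temperature.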
Potency is read from the fitted curve at half-maximal effect.

Thyrotropin receptor (Homo sapiens), sequence (P16473 whole entry, looked up): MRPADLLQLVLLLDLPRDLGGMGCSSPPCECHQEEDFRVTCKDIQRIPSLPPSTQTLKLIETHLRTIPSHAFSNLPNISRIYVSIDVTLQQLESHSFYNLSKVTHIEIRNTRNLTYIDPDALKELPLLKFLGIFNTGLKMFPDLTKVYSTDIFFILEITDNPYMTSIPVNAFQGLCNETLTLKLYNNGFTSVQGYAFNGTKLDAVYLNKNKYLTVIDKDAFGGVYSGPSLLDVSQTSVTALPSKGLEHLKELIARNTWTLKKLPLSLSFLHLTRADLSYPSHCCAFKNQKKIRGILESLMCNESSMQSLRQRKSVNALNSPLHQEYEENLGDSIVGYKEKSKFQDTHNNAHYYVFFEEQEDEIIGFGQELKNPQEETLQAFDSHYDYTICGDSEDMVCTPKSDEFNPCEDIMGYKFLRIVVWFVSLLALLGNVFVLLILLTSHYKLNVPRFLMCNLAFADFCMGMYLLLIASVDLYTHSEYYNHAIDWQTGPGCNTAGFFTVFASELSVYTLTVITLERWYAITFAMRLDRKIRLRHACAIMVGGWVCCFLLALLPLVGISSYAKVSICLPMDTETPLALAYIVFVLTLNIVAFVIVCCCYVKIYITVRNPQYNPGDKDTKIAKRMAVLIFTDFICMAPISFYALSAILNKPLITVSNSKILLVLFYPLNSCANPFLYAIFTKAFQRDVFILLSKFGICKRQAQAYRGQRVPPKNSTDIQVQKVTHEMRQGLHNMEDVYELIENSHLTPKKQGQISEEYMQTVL

SMILES	Potency
CC(=O)c1cccc(NC(=O)CCCSc2ccccc2)c1	inactive
N#Cc1c(C(F)(F)F)cc(-c2ccc(Cl)cc2)[nH]c1=O	10.7 µM (active)
COc1cccc(/C=N/NC(=O)C(=O)N2CCCC2)c1O	inactive
COc1cc(C(=S)N2CCCC2)ccc1OCc1ccc(C)cc1	inactive
Cc1cc(OCc2cc(C(=O)NCc3csc(C(C)C)n3)no2)cc(C)c1Cl	inactive
COc1cc(NC(=O)c2cc3ccccc3cc2O)c(OC)cc1Cl	10.7 µM (active)
COc1ccc(NC2CCCN(C(=O)CCc3cccc(F)c3)C2)cc1 (stereo not given)	inactive
CCOc1ccccc1NC(=O)CSc1nc2ccccc2c(=O)n1CC1CCCO1 (stereo not given)	inactive
O=[N+]([O-])c1c(Nc2cccc(O)c2)cc(Cl)c2nonc12	10.7 µM (active)
COC(=O)c1cc(=O)n(-c2c(Cl)cc(C(F)(F)F)cc2Cl)[nH]1	inactive
Cc1sc2ncnc(N3CCN(CCOc4ccc(Cl)cc4)CC3)c2c1C	19 µM (active)
CC1CCN(CCCNC(=O)CN2C(=O)CSc3ccc(S(=O)(=O)N4CCOCC4)cc32)CC1	inactive
Cc1cccc(NC(=O)C2CCN(S(=O)(=O)c3ccc4c(c3)NC(=O)CO4)CC2)c1	inactive
CC[n+]1c(/C=C/c2ccc(N(C)C)cc2)ccc2ccccc21	26.9 µM (active)
CCN(c1ccccc1)S(=O)(=O)c1ccc(NC(=O)c2nc(S(C)(=O)=O)ncc2Cl)cc1	26.9 µM (active)
N#C/C(=N/Nc1ccc(OC(F)(F)F)cc1)C(N)=S	6.01 µM (active)
Cc1nc2ccc(C(=O)Nc3ccc4nc[nH]c4c3)cc2[nH]1	inactive
COc1ccc2nc(NC(=O)c3ccccc3[N+](=O)[O-])sc2c1	inactive
O=C(NCCc1ccc(Cl)cc1Cl)c1cc([N+](=O)[O-])c[nH]c1=O	16.9 µM (active)
CCOC(=O)N1CCN(C(=O)CCc2ccccc2)CC1	inactive
COc1ccc(CN(C)C(=O)COC(=O)c2ccc(-c3ccccc3)cc2)c(OC)c1OC	23.9 µM (active)
COc1ccccc1N1CCN(c2nc(C)nc3c2oc2ccccc23)CC1	26.9 µM (active)
CCOc1ccc(-n2c(SCC(=O)NC(C)CC)nc3n[nH]c(C)c3c2=N)cc1 (stereo not given)	inactive
CC(C)N(Cc1ccccc1)C(=O)COC(=O)c1cnc(Cl)c(Cl)c1	23.9 µM (active)
CCCCn1c(NC(=O)c2ccccc2Cl)c(C#N)c2nc3ccccc3nc21	15.1 µM (active)
COc1ccc(CCNc2ncnc3c2[nH]c2cc(OC)c(OC)cc23)cc1OC	inactive
COc1ccccc1NC(=O)NNC(=O)CCN1CCOCC1	inactive
COc1ccc(-n2nnnc2SCC(=O)NC2CCCC2)cc1OC	inactive
Clc1c(CSc2nc3ccccc3o2)nc2ccccn12	23.9 µM (active)
Cc1ccc(S(=O)(=O)c2c(C(=O)c3ccccc3)cnc3cc4c(cc23)OCCO4)cc1	inactive
